These sequences were tested on RXRa homodimer (NR concentration 180 nM) (assay: PBM binding z-score (relative to random genomic background probes); higher = stronger binding; sequences stand for … in GC…GCGATTGACAGCGTAGAATGAAGG).
Outline: (§1)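 The probes on custom Agilent 4×180K protein-binding microarrays were double-stranded, with 34-nt variable regions bearing direct-repeat seeds, single-nucleotide variants, half-site ablations and random human genomic background sequences. Incubation lasted 1 h with ligand-free nuclear receptor dimers in PBS pH 7.4, 2% milk, 0.02% Triton X-100, 1 mM DTT, 0.2 mg/mL BSA and 0.4 mg/ml salmon testes DNA. Antibodies against each partner (one per run) detected bound dimers, and fluorescence scans were regression-normalized. Binding z-scores take the random background probes as reference.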

Sequence	PBM binding z-score
ACTAGCAGGCCAAGTTTGGGTCAATCAAACAAAG	0.858
GCAGACAGGTGAAACGCAAGTAACTCAGGGTGGC	0.606
GATACAGGGTCAGCTAGAGGACAGAGTATGGAAA	4.03
CCAGACAGGTGACAGGTAACTCAGTCTGGTACGC	0.665
GCGACAGGGGCATCAGCAGGTTACCATAACTTAA	0.871
CCAACTAGGTCAGAACAGGACAGTGAAGGATGAT	1.22
TTACCAAGGTGAGCTCAGGTCGTTGATCCAACTC	0.652
TCTCGGAGGACACGAAGGACAGAGCTTTCCAGAG	0.243
TCGAGTAGGTTAGGGGCCTTCAGAATGGCGTCGA	-0.143
TCTAGTTGGGCACGGAGGTCACACACGACGGGTA	4.43
TTACCAAGGTGAAAGGTCGTCGATGCACGCCTTG	6.2
ACAGACAGGTTAGTGAAGGTAACTCAGCTGGACG	0.511
GCTATTAGTTGTAAGGGCAACCGAATGATTCTCG	0.441
GGAACGAGGACAAGTTGATAGCAGAGTTTGATGG	0.0511
AGACTGAGGTTAAGATCAGGGAAACAGAATACAT	2.21
CCGACTGGGGCAGAACGGTTACCATACCATCCGG	-0.293
GCTACTAGTTGAAAGGGCAACCGAATGATTCTCG	1.33
TAGCCAAGGTCATGGGCCAGTATACCACGCGAAC	6.11
TTACCAAGGTGAGCTGAGGTCGTTGAACCAACTC	1.57
CCGAGTAGGTTATGGGGCATTCCGGCAACGGTGA	0.465

Sequence	PBM binding z-score
CGTCCAAGGCCAAAGGTCAGTGAAGAGATGACGG	5.47
GCCAGTTGGTCAGTAAAAGGTCACACACCGGTCG	5.25
TCTCGTAGATCAAGCAGGTTAAGAAAGCCTGAGT	-0.0292
GCTAGTTGGTCAGTAAAAGCTCACACACCGGTCG	-0.0351
TCGAGTAGGTTAGGGGCATACAGAATGGCGTCGA	1
TCTATTAGTTGACTAGGGCAACCGAAACAGCGGA	0.703
CCTATTAGTTGACCATAAGGGCCACCGAAGCTCG	0.414
GCATATAGGTAATACAAGGTGAAGGTCCGATTGT	0.694
CAGCCTAGCTCAGGGCCAGTATAGGAGGAACGTT	-0.971
CCTCCGAGGACAGAAGGTCAGAGCTGTCCGCTTT	2.37
TCATATAGGTAAAAGGTGAAATTCGGTGTGGTAA	3.04
AGTCAAAGTTCAGGACGAAGTAACGTAAAGCACG	2.71
CGAACTAGGTCATCCATGACAGTGAATACATTGA	2.97
TCTTGTAGATCAATAGAGGTTGAGAAAGTGCGCT	0.307
CGAACTCGGTCATCCAGGACAGTGAATACATTGA	0.784
GCTAGTTGGTCAGTAAAAGGTCAGACACCGGTCG	3.55
TCTTGTAGATAAGCAGGTTAAGAAAGCTGGCCAA	0.245
TCTATTAGTAGATTAGGGCAACCGAAACAGCGGA	0.284
ACAGACAGGTGATGAAGGGAACTCAGGCTATCAT	0.238

These sequences were tested on THRa:RXRa (NR concentration 90 nM, RXRa partner concentration 90 nM) in the same assay as above.
Outline: as §1

Sequence	PBM binding z-score
ACTAGCAGGCCAAGTTTGGGTCAATCAAACAAAG	2.25
GCAGACAGGTGAAACGCAAGTAACTCAGGGTGGC	0.23
GATACAGGGTCAGCTAGAGGACAGAGTATGGAAA	3.79
CCAGACAGGTGACAGGTAACTCAGTCTGGTACGC	0.126
GCGACAGGGGCATCAGCAGGTTACCATAACTTAA	1.61
CCAACTAGGTCAGAACAGGACAGTGAAGGATGAT	3.67
TTACCAAGGTGAGCTCAGGTCGTTGATCCAACTC	4.12
TCTCGGAGGACACGAAGGACAGAGCTTTCCAGAG	1.48
TCGAGTAGGTTAGGGGCCTTCAGAATGGCGTCGA	-0.36
TCTAGTTGGGCACGGAGGTCACACACGACGGGTA	3.34
TTACCAAGGTGAAAGGTCGTCGATGCACGCCTTG	3.55
ACAGACAGGTTAGTGAAGGTAACTCAGCTGGACG	2.2
GCTATTAGTTGTAAGGGCAACCGAATGATTCTCG	1.73
GGAACGAGGACAAGTTGATAGCAGAGTTTGATGG	2.53
AGACTGAGGTTAAGATCAGGGAAACAGAATACAT	2.35
CCGACTGGGGCAGAACGGTTACCATACCATCCGG	-0.413
GCTACTAGTTGAAAGGGCAACCGAATGATTCTCG	0.651
TAGCCAAGGTCATGGGCCAGTATACCACGCGAAC	3.89
TTACCAAGGTGAGCTGAGGTCGTTGAACCAACTC	4.77
CCGAGTAGGTTATGGGGCATTCCGGCAACGGTGA	0.0973

Sequence	PBM binding z-score
CGTCCAAGGCCAAAGGTCAGTGAAGAGATGACGG	3.24
GCCAGTTGGTCAGTAAAAGGTCACACACCGGTCG	3.38
TCTCGTAGATCAAGCAGGTTAAGAAAGCCTGAGT	0.103
GCTAGTTGGTCAGTAAAAGCTCACACACCGGTCG	-0.374
TCGAGTAGGTTAGGGGCATACAGAATGGCGTCGA	0.925
TCTATTAGTTGACTAGGGCAACCGAAACAGCGGA	0.514
CCTATTAGTTGACCATAAGGGCCACCGAAGCTCG	0.438
GCATATAGGTAATACAAGGTGAAGGTCCGATTGT	4.08
CAGCCTAGCTCAGGGCCAGTATAGGAGGAACGTT	-0.848
CCTCCGAGGACAGAAGGTCAGAGCTGTCCGCTTT	2.76
TCATATAGGTAAAAGGTGAAATTCGGTGTGGTAA	1.77
AGTCAAAGTTCAGGACGAAGTAACGTAAAGCACG	1.95
CGAACTAGGTCATCCATGACAGTGAATACATTGA	2.84
TCTTGTAGATCAATAGAGGTTGAGAAAGTGCGCT	0.629
CGAACTCGGTCATCCAGGACAGTGAATACATTGA	2.12
GCTAGTTGGTCAGTAAAAGGTCAGACACCGGTCG	2.64
TCTTGTAGATAAGCAGGTTAAGAAAGCTGGCCAA	0.129
TCTATTAGTAGATTAGGGCAACCGAAACAGCGGA	0.399
ACAGACAGGTGATGAAGGGAACTCAGGCTATCAT	0.341

— the supplement of paper PMC6555819
